Source: PubChem BioAssay AID1688 (National Center for Advancing Translational Sciences (NCATS), 2009)
Screen size: about 220,000 compounds; about 2,400 (1.1%) were called active. Not shown: some 7% with an inconclusive outcome. Calls come from the whole dose curve; as a rule, active = well fitted inhibition curve with a large enough effect; inconclusive = small, poorly fitted or top-dose-only effect, or effect the other way; inactive = no such curve, though single readings can be large or run the other way. What follows is part of a selection rich in actives, with near analogues and random picks from the rest. A call without a number means that no potency is given here.

Experiment: qHTS Multiplex Assay to Identify Dual Action Probes in a Cell Model of Huntington: Aggregate Formation (GFP); note: nearly all actives have a fitted effect of over 60% in size
Conditions: PC12 HttQ103-GFP aggregates, Acumen cytometry, 40 h; series mostly up to 9.22 µM
In short: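 Compounds (qHTS titration) were added to PC12 cells expressing an ecdysone-driven HTT exon 1 Q103–GFP fusion after induction with 100 nM tebufenozide. Aggregate formation was measured as GFP objects in cell lysates.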
Potency is the fitted concentration of half-maximal effect.

SMILES	Potency
COCCn1c(C)cc(C(=O)CSc2nc3ccccc3c(=O)n2C(C)COC)c1C (stereo not given)	inactive
COc1ccc2c(c1)SC(C)CC2=O (stereo not given)	inactive
Cc1cc(=O)[nH]c(S)c1C#N	inactive
O=[N+]([O-])c1cc(Br)c(O)c(/C=N/Nc2nc3ccccc3s2)c1	5.01 µM (active)
O=C(Cc1ccc(-c2ccccc2)cc1)NC(c1ccccc1)c1ccccc1	inactive
Clc1ccc2nc(-c3ccccc3)nc(C(Cl)Cl)c2c1	1.41 µM (active)
COc1ccc(-c2nn(C)c(=O)c3ccccc23)cc1NC(=O)COc1ccccc1	inactive
O=C(Nc1ccc(S(=O)(=O)Nc2nccs2)cc1)c1cc(=O)[nH]c2ccccc12	inactive
CC(C)(C)c1nnc(NC(=O)C2c3ccccc3Oc3ccccc32)s1	inactive
CCc1ccc(-c2nn(-c3ccccc3)cc2CSC(=N)N)cc1	17.8 µM (active)
CCOc1ccc(NC(=O)c2ccccc2NS(C)(=O)=O)cc1	inactive
CCOC(=O)C1=C(c2ccc(OC)cc2)C(=O)c2ccccc2C1=O	11.2 µM (active)
COc1ccc(C2(C#N)CCC(C(=O)O)CC2)cc1OC1CCCC1 (stereo not given)	inactive
CC(C)(O)c1ccccc1CC[C@H](SCC1(CC(=O)O)CC1)c1cccc(/C=C/c2ccc3ccc(Cl)cc3n2)c1	inactive
Cc1cc(C(=O)Nc2c(C)nn(Cc3ccccc3)c2C)on1	inactive
CCn1c(CN2C(=O)CSc3ccccc32)n[nH]c1=S	inactive
CC1CCN(c2c(NCc3ccc(C(=O)NCc4ccccc4)cc3)c(=O)c2=O)CC1	inactive
O=C1CC(Cc2ccc(Cl)cc2)C(=O)N1c1cc(Cl)ccn1 (stereo not given)	inactive
CCc1ccc2nc(Nc3ncc(C(C)=O)c(C)n3)nc(C)c2c1	inactive
O=C(COc1ccccc1[N+](=O)[O-])N/N=C/c1ccc[nH]1	inactive
